Consider 99 compounds from PubChem BioAssay AID2216 (Broad Institute, 2009).

Several values for one entry are separate records, joined by “and”; a condition that tells them apart may be missing. Identical values can stand only once. Screen size: about 300,000 compounds; about 3,300 (1.1%) were called active. Roughly 6% stayed inconclusive and do not appear here. For the sample, actives were picked, then their nearest neighbours and some compounds at random. A number with no mark means an inactive call.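 Rule for the calls: active = more than half of the replicate wells show a fall in the fluorescence ratio signal beyond about 16% (limit read from the data, passing the limit was not always enough); inconclusive = exactly half of the replicate wells pass the set limit; inactive = fewer than half of replicates pass the limit.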

The subject of this assay is Ran GTPase (GTP-bound) - importin-beta complex. Put plainly: disruptors of Ran-importin-beta complex formation – biochemical, FRET, CFP-Ran, YFP-importin-beta, homogeneous, primary screen (AID 2216).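 Note: 0% = DMSO wells and 100% = Ran loaded with GDP instead of GTP.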 The settings on record: cell-free CFP-Ran/YFP-importin-beta FRET ratio; active compounds read high; concentration not given here.
Regarding `CCCC(=O)Nc1ccc(C(=O)N/N=C/c2ccc[nH]2)cc1`, the inhibition was 2.49%.
For `COc1cc(/C=N/O)ccc1OCc1ccc([N+](=O)[O-])cc1`, the inhibition is -0.23%.
As to `O=c1cc(CN2CCN(S(=O)(=O)/C=C/c3ccccc3)CC2)c2ccc(O)cc2o1`, the inhibition is 21% (active).
With `COC(=O)c1ccc(C(=O)OC)c(NC(=S)N2CCN(c3cc(Cl)ccc3C)CC2)c1`, the inhibition is 6.93%.
For `Cc1ccc(-n2ncc3c(=O)n(-c4ccc(C)c(C)c4)c(-c4ccco4)nc32)cc1`, the inhibition was -0.295%.
Next, `CCOC(=O)c1c(C)oc2cc(Br)c(OCC(N)=O)cc12`: 19% (active).
Next, `O=C(NCc1ccc2c(c1)OCO2)c1c(O)nc2sccn2c1=O`: -0.147%; `Cc1cc(C(=O)OC(C)C(=O)NC2CCCCC2C)c(C)o1` (centres undefined): -3.61%.
For `CCOC(=O)N1CCN(CC(=O)Nc2cc(C)nn2-c2nc3ccccc3s2)CC1` the value was -2.13%; for `Cc1ccnc(NC(=O)c2ccco2)n1`, -1.58%.
For the compound `COC(=O)C1=CN(Cc2ccc(OC)c(OC)c2)C=C(C(=O)OC)C1c1cccs1`, the inhibition was -0.0693%.
Next, `Cc1noc(C)c1CSCC(=O)N(CCC(C)C)c1c(N)n(Cc2ccccc2)c(=O)[nH]c1=O`: -1.15%.
Next, `COc1ccc(/C=C(\C#N)C(=O)ONC2=NCCCCC2)cc1`: 2.96%; `COc1ccc2[nH]cc(/C=C(/C#N)S(=O)(=O)c3ccccc3)c2c1`: -20.9%.
Next, `CCOc1ccc(C(=O)NC2CCN(C(=O)Nc3ccccc3OC)CC2)cc1`: -1.22%; `O=C(O)c1ccccc1CSc1nc2ccccc2s1`: -3.5%.
For the compound `COc1ccc(C(=O)OCC(=O)c2ccc(Cl)s2)c(OC)c1OC`, the inhibition was 0.711%.
For `O=C(COC(=O)c1ncc(Cl)c(Cl)c1Cl)NC1CCS(=O)(=O)C1` (centres undefined) the value was 1.31%; for `CCCn1nc(NC(=O)C(C)C)c2cc3cc(OC)ccc3nc21`, 57.9% (active).
Take `CCCCN(C1CCS(=O)(=O)C1)S(=O)(=O)c1ccc(C(C)C)cc1` (centres undefined): the inhibition is 0.359%.
Next, `COc1ccccc1C(=O)NC(CCSC)C(=O)N1CCN(C/C=C/c2ccccc2)CC1` (centres undefined): 0.266%; `Cn1cccc1-c1nc2ccccc2n1C`: 3.82%.
For `Cc1cc(C)c(C#N)c(N2CCC(C(N)=O)CC2)n1`, the inhibition is -1.05%.
Turning to `CCS(=O)(=O)Nc1cc(C(=O)OC)ccc1C(=O)OC`, the inhibition was 4.57%.
Next, `COc1ccc(/C(O)=C2/C(=O)C(=O)N(CCCN(C)C)C2c2ccccc2)cc1OC` (centres undefined): 3.13%; `Cc1nc(Nc2ccc3c(c2)OCCO3)c2nnn(Cc3ccccc3Cl)c2n1`: 3.56%.
As to `COC(=O)Cc1ccc(Oc2ncc(C(F)(F)F)cc2Cl)cc1`, the inhibition was 106% (active).
For `N=c1oc2ccccc2cc1C(=O)N/N=C/c1ccccc1` the value was 3.47%.
For `Cc1ccc2[nH]c3c(c2c1)CN(C(=O)CN1CCN(c2ccccc2)CC1)CC3` the value was -23.4%; for `COc1ccc(CN2[C@@H](CC(=O)O)c3cc(F)ccc3S2(=O)=O)cc1`, 3.99%.
For `CCn1c2ccccc2c2cc(NC(=O)C/C(C)=N/NC(=O)c3ccccc3N)ccc21` the value was -6.36%; for `CCn1c(=N)c(S(=O)(=O)c2ccc(F)cc2)cc2c(=O)n3ccccc3nc21`, 152% (active); for `Nc1ccccc1/C=N\N=C/c1ccccc1N`, 1.49%.
Regarding `COc1ccc(C2C3=C(CCCC3=O)N(CC(=O)O)C3=C2C(=O)CCC3)cc1`, the inhibition is 61.1% (active).
For `COc1ccc2oc(C(=O)N(CC(C)C)C3CCS(=O)(=O)C3)c(C)c2c1` (centres undefined) the value was -2.12%; for `N#CC1=C(N)OC2=C(C(=O)CCC2)C1C1CC=CCC1` (centres undefined), -2.87%.
For `CCOC(=O)C1=C(N)N(c2ccc(C)cc2)C2=C(C(=O)CCC2)C1c1cccs1` (centres undefined) the value was 1.06%; for `CC(=O)c1cc(C#N)c(SCC(=O)C(C)(C)C)nc1C`, -3.56%.
Next, `CCOC(=O)C1(Cc2cccc(OC)c2)CCN(C(C)CC(C)(C)O)CC1` (centres undefined): 2.47%; `CCOC(=O)N1CCN(C(=O)c2ccc(S(=O)(=O)Nc3cccc(C(F)(F)F)c3)cc2)CC1`: -0.937%.
For `O=C(Nc1cnccn1)c1cccnc1`, the inhibition is 15.8% (active).
For `CCOC(=O)c1c(C)oc2ccc(OCC(=O)N(CC)CC)cc12` the value was -3.75%.
For `CC12CCC(=O)N1C(C(=O)NCCN1C(=O)S/C(=C\c3ccccc3F)C1=O)CS2` (centres undefined) the value was 6.01%; for `Cc1ccccc1OCC(=O)NNC(=O)c1ccc(-n2cncn2)c([N+](=O)[O-])c1`, 3.51%.
Next, `CCc1noc(C)c1C(=O)N1CCCC(N2CCN(c3ccc(F)cc3)CC2)C1` (centres undefined): 3.28%; `CCN(CC)C(=O)c1sc(NC(=O)c2ccco2)c(C#N)c1C`: 5.09%; `CCCNS(=O)(=O)c1ccc2c(c1)CCCN2C(C)=O`: 23.9% (active).
Regarding `CCCc1cc(=O)oc2c(C)c(OCC(=O)N3CCC(C(=O)O)CC3)ccc12`, the inhibition is 0.461%.
For `Cc1nc2ccccc2c(=O)n1-c1ccc(NS(=O)(=O)c2ccc(F)cc2F)cc1` the value was 0.359%; for `Cc1nc2ccccc2c2oc(C(=O)NCCCN3CCC(C)CC3)cc12`, 34.1% (active).
`CC(C)Cn1c(N)c(C(=O)NCc2cccs2)c2nc3ccccc3nc21`: the inhibition was 73.8% (active).
In the case of `Cc1ccc(-c2nc3ccccc3[nH]c2=O)cc1`, the inhibition is 3.42%.
For `CC(=O)NCC(=O)N1CCC(n2nccc2NC(=O)CCCc2ccccc2)CC1` the value was -2.9%; for `COc1ccc(-n2nnnc2CNC(=O)c2ccc3ccccc3c2)cc1`, 3.81%; for `Cc1cc(/C=C2/SC(=O)N(CC(=O)N3CCCC3)C2=O)c(C)n1C`, -0.395%.
On to `CC(=O)c1c(-c2ccccc2)c2ccccc2[nH]c1=O`, for which the inhibition was -2.98%.
`CCN(CC(=O)Nc1c(F)cccc1F)C(=O)CN1c2cccc3cccc(c23)S1(=O)=O`: the inhibition was -0.907%.
Next, `N#C/C(=C\c1ccc(N2CCOCC2)o1)C(=O)N1CCOCC1`: 56.4% (active); `CCOc1ccc(-n2c(O)c(/C=N/c3ccnn3Cc3ccncc3)c3ccccc3c2=O)cc1`: 0.299%.
Next, `CCOC(=O)c1cccc(NS(=O)(=O)c2c(C(=O)N3CCCCCC3)c(C)n(C)c2C)c1`: -0.759%.
For `O=C(NCCCN1CCCC1=O)c1ccc(S(=O)(=O)Nc2ccccc2)cc1` the value was -2.45%.
Consider `COc1cccc(C(=O)N/N=C(\C)c2cccc(NC(=O)c3ccc(F)cc3)c2)c1OC`, for which the inhibition is -1.6%.
Next, `Cc1cc(=O)oc2cc(NC(=O)C(C)Oc3ccccc3)ccc12` (centres undefined): 3.05%; `COc1ccc2oc(=O)c(C(=O)N3CCCC3)cc2c1`: 0.715%; `CCN1C(=O)/C(=C2/Sc3ccccc3N2CCCS(=O)(=O)O)SC1=S`: 43.1% (active) and 55.8% (active).
As to `O=C(CN1C(=O)CC(c2ccccc2)S(=O)(=O)c2ccccc21)NC1CCCC1` (centres undefined), the inhibition is 0.0598%.
For `N#Cc1c(C(F)(F)F)cc(-c2ccc(Cl)cc2)nc1SCC(=O)O` the value was -1.29%; for `CC(=O)NC(CC(=O)Nc1cccc(S(=O)(=O)N2CCCC2)c1)c1ccccc1` (centres undefined), 0.238%.
For `COc1cccc(C(=O)OCc2cc(=O)oc3c(C)c(C)ccc23)c1OC` the value was -2.35%; for `Oc1c(CN2CCN(c3ccc(F)cc3)CC2)cc(Cl)c2cccnc12`, 24.8% (active); for `CCOC(=O)c1cc2c(ccn2C)n1CC(=O)N1CCC(C)CC1`, 24.7% (active).
Next, `Cc1ccc(OCCNC(=O)CNC(=O)c2ccc(C)c(C)c2)cc1`: 4.18%; `CSc1sc(C)cc1C1C(C#N)=C(N)N(c2cccnc2)C2=C1C(=O)CCC2` (centres undefined): 18.2% (active); `Cc1cc(C)c(-c2c(O)c3ccccc3n(C)c2=O)c(C)c1`: -1.11%.
Consider `Cc1sc2ncnc(N3CCC(C(=O)NNC(=O)c4ccc(F)cc4)CC3)c2c1C`, for which the inhibition was 0.666%.
For `O=C(COC(=O)c1cnccn1)Nc1ccc(Cl)cc1C(F)(F)F` the value was 1.07%; for `COCCCn1c(SCC(=O)Nc2oc(C)c3c(C)n[nH]c(=O)c23)nc2sc3c(c2c1=O)CCC3`, -0.217%.
Next, `O=C(NCCc1c[nH]c2ccccc12)C(=O)NCC1CCCO1` (centres undefined): 0.222%; `O=S(=O)(NC1CCCCC1N1CCCCC1)c1ccc(Cl)cc1` (centres undefined): 2.32%.
For `O=C(Cc1ccc(-n2c(=O)[nH]c3ccccc3c2=O)cc1)N1CCN(c2cccc(Cl)c2)CC1` the value was 2.52%; for `Cn1c2ccccc2n2c(=O)c(=O)n(CC(=O)c3ccc(F)cc3)nc12`, 23.2% (active).
As to `CNC(=O)c1cc2c(ccc3ccccc32)oc1=N`, the inhibition is 35.7% (active).
Next, `CCCCN1C(N)=NC[C@@H]1Cc1ccccc1`: -2.74%; `N#Cc1c(N)sc2c1CCN(C(=O)OCc1ccccc1)C2`: 8.85%.
For `NC(=O)c1c(NC(=O)c2ccccc2)sc2c1CCCC2` the value was 3.77%; for `CCN(CC(=O)Nc1cccc(S(=O)(=O)N2CCCCC2)c1)Cc1ccccc1`, 16.2% (active); for `Cc1onc(-c2c(F)cccc2Cl)c1C(=O)N(C)CC(=O)Nc1cccc(F)c1`, 0.755%.
Next, `CN(C)S(=O)(=O)c1ccc(N2CCCC2)c(C(=O)Nc2ccc(Br)cc2F)c1`: 0.866%.
Turning to `Cc1cccn2c(=O)c(/C=C(\C#N)C(N)=O)c(N3CCCCCC3)nc12`, the inhibition is -1.31%.
Next, `O=C(c1cn2ccccc2n1)N1CCc2c([nH]c3ccccc23)C1c1ccccn1` (centres undefined): 3.68%.
For `COc1ccc(C)cc1NC(=O)CSc1ccc(Cl)cc1` the value was 27.5% (active); for `Cc1cc(C)c2nc(-c3ccco3)cc(C(=O)O)c2c1`, -1.33%.
Regarding `CC(=O)Nc1ccc(-c2nc3ccccc3o2)cc1`, the inhibition is -2.08%.
Next, `COC(=O)C1=C(C)OC(N)=C(C#N)C1c1cc(OC)ccc1OC` (centres undefined): -2.56%; `COc1ccc(Cc2nnc(SCC(=O)N(c3ccccc3)C(C)C)n(N)c2=O)cc1`: -2.45%.
With `CCOC(=O)c1c(-c2ccccc2)oc2ccc(OCC(N)=O)cc12`, the inhibition is 0.113%.
For `Cc1cccn2c(=O)c3cc(C#N)c(=NC(=O)c4cccnc4)n(CC4CCCO4)c3nc12` (centres undefined) the value was 154% (active); for `COc1ccccc1C(=O)NC(=O)COC(=O)c1ccco1`, 1.31%.
For `CCOC(=O)/C(C#N)=C/c1ccc(OCC(=O)Nc2ccccc2)c(OC)c1` the value was 1.23%.
